Screening data as filed in PubChem.
TCR activator – activates T cell receptor signaling. primary human leukocytes, anti-CD3, IL-2 HTRF, 48 h. Potency, µM (top dose mostly 9.22 µM), usual class: activators. 330,000 tested, under 10 active. AID 504894
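Primary human leukocytes were stimulated with a-CD3 beads plus compounds for 48 hr without co-stimulation; secreted IL-2 was quantified by HTRF using a-IL-2-K (europium cryptate) and a-IL-2-d2, excited at 320nm with acceptor emission read at 665nm.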
PLK1 PBD block – PLK1 (human) polo-box domain binding inhibition; P53350; Plk1 PBD binding of FITC phosphopeptide, fluorescence polarization; Potency, µM, most hits filed as inhibitors; 2.8% of 360,000 active; also: series mostly up to about 57 µM; nearly all actives have a fitted effect of over 65% in size
WRN helicase inh – blocks human WRN helicase; Q14191; WRN helicase unwinding, fluorescent forked duplex, kinetic; Potency, µM (doses to about 114 µM), usual class: inhibitors; 0.46% of 360,000 active; AID 651768; also: nearly all actives have a fitted effect of over 55% in size
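Enzyme (20 nM final) and test compound sit together 15 min at room temperature before substrate addition. Substrate is a single-forked duplex oligonucleotide (100 nM) labelled with fluorophore and quencher, with 2 mM ATP; helicase unwinding raises red fluorescence, read kinetically.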
VDR inh – vitamin D3 receptor (human) inhibition; P11473; Potency, µM, usual class: inhibitors; VDR-SRC2-3 peptide fluorescence polarization, 2 h; AID 504847; 0.93% of 400,000 active
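Two reagent solutions held at 4 deg C in the dark were dispensed, compounds pinned at 23 nl, and the mixture incubated 2 h at room temperature. Read-out: fluorescence polarization of VDR–SRC2-3 peptide binding.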
PI5P4Ka inh – PI5P4K alpha (human) kinase inhibition. PI5P4Kalpha enzyme, ADP-Glo luminescence, 60 min; hits give low values. max response, %. 1.2% of 330,000 active. AID 652105; active = max response of -50% or lower; inconclusive = between -30% and -50%; inactive = -30% or higher; also: value at the top dose of about 77 µM
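Enzyme plus substrate dispensed, test compounds pinned in, then ATP (5 microM final) added. After 60 min at RT, ADP-Glo reagent 1 for 45 min and reagent 2 for 30 min preceded luminescence imaging.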
FEN1 inh – blocks human flap endonuclease 1 | Recombinant FEN1 flap cleavage, fluorescence, 15 min | Potency, µM (top dose mostly 114 µM), actives largely listed as inhibitors | 0.35% of 390,000 active | AID 588795; also: nearly all actives have a fitted effect of over 65% in size
Target sequence (P39748 whole entry, looked up): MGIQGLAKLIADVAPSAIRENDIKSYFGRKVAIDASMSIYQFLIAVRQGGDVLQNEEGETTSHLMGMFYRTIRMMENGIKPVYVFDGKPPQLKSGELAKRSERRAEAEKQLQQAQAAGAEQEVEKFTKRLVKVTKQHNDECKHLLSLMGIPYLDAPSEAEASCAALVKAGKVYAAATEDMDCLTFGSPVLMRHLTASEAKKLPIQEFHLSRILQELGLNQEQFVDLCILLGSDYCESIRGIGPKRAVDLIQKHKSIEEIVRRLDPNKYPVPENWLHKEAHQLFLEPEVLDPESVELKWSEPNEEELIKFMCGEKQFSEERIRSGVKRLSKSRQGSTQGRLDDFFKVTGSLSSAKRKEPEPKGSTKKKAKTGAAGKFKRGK
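FEN1 at 10 nM preincubated with compounds 15 min at room temperature, then flap DNA substrate added at 50 nM final. Signal read at 0 and 15 min; concentration-response fitted with four-parameter Hill equation.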
VDR inh confirm – inhibits human vitamin D receptor, primary hit validation | AID 602199 | shares compounds with VDR inh | Potency, µM, hits mostly inhibitors | 89% of 840 active | VDR-coactivator inhibition assay, qHTS confirmation
VDR FP fluor – confirmation of human VDR-coactivator binding inhibitors, fluorescein label; VDR-coactivator binding, fluorescein fluorescence polarization; 48% of 840 active; Potency, µM (series often up to 57.1 µM), most hits filed as inhibitors; shares compounds with VDR inh
VDR bla reporter – inhibits human VDR in beta-lactamase reporter cells; 23% of 840 active; shares compounds with VDR inh; Potency, µM (highest dose often 46.1 µM), usual class: inhibitors; AID 602202; VDR beta-lactamase reporter cells, FRET ratio; cells co-treated with VDR agonist LG190178
VDR cytotox – cytotoxic in counter-screen for VDR inhibitors; 18% of 840 active; Potency, µM (top dose mostly 48.3 µM), actives largely listed as cytotoxic; cytotoxicity counter-screen, cell viability, qHTS; shares compounds with VDR inh; also: nearly all actives have a fitted effect of over 75% in size
Of the large screens only hits and unclear results are named; the others gave an inactive call (follow-up assays come after a bar, where shown). Rows were chosen to be rich in hits. Some 3.7% of all compounds tested hit in one or more screens of this group. Unless noted, calls follow the shape of the dose curve; as a rule, active = well fitted curve in the direction sought with a large enough effect; inconclusive = small, poorly fitted or top-dose-only effect, or another doubt; inactive = no such curve, though single readings can be large; an effect the other way counts as inactive or inconclusive.

COC(=O)c1c(-c2ccccc2)csc1NC1=NS(=O)(=O)c2ccccc21	none
CN1C(=O)/C(=N\OC(=O)c2ccccc2Cl)c2ccccc21	PLK1 PBD block 2.7µM, VDR inh inconclusive | VDR inh confirm 14 | VDR FP fluor 16µM | VDR bla reporter inconclusive | VDR cytotox inactive
NS(=O)(=O)c1ccc(NC(=O)c2nc(S(=O)(=O)Cc3ccccc3F)ncc2Cl)cc1	none (no result: TCR activator, PLK1 PBD block, WRN helicase inh, VDR inh, PI5P4Ka inh) | VDR inh confirm 5 | VDR FP fluor 3.5µM | VDR bla reporter inconclusive | VDR cytotox inactive
Cc1ccc2c(c1)C(c1ccc(F)cc1)N(C(=O)C(C)C)CC(=O)N2 (centres undefined)	none (no result: TCR activator, PLK1 PBD block, WRN helicase inh, PI5P4Ka inh)
CN(C)C(=O)COC(=O)c1ccccc1OCC(=O)Nc1ccc(Br)cc1	none (no result: TCR activator, PLK1 PBD block, WRN helicase inh, VDR inh, PI5P4Ka inh)
COc1ccc(-n2c(SCC#N)nc3c(sc(=S)n3-c3ccccc3)c2=O)c(OC)c1	PLK1 PBD block 6µM, VDR inh 25µM, PI5P4Ka inh inconclusive | VDR inh confirm 8.4 | VDR FP fluor inconclusive | VDR bla reporter inactive | VDR cytotox inactive
COC(=O)[C@@H]1[C@@H](C#N)C2(c3ccccc3-c3ccccc32)N(c2ccc(Cl)cc2)N1C#N	PLK1 PBD block inconclusive, VDR inh 25µM | VDR inh confirm 24 | VDR FP fluor inconclusive | VDR bla reporter inconclusive | VDR cytotox inconclusive
CC(C)CC1OC(=O)C2=CCCCC21 (centres undefined)	none (no result: TCR activator, PLK1 PBD block, WRN helicase inh, PI5P4Ka inh, FEN1 inh)
Oc1ccc(C(=S)N2CCN(c3cccc(Cl)c3)CC2)cc1	PLK1 PBD block 8.4µM, VDR inh inconclusive | VDR inh confirm inconclusive | VDR FP fluor inconclusive | VDR bla reporter inactive | VDR cytotox inactive
Cc1ccc(NC(=O)c2nc(S(=O)(=O)Cc3ccccc3F)ncc2Cl)cc1C	none (no result: TCR activator, PLK1 PBD block, WRN helicase inh, VDR inh, PI5P4Ka inh) | VDR inh confirm 3.2 | VDR FP fluor 3.2µM | VDR bla reporter 9.2µM | VDR cytotox 15µM
COc1ccc(CCN2C(=O)CC(NC34CC5CC(CC(C5)C3)C4)C2=O)cc1OC (centres undefined)	none
CCn1c(CSc2nnc(-c3ccncc3)n2CCOC)nc2cc(C(=O)O)ccc21	WRN helicase inh inconclusive, VDR inh 13µM, FEN1 inh inconclusive | VDR inh confirm 21 | VDR FP fluor inactive | VDR bla reporter inactive | VDR cytotox inactive
Cc1ccc(S(=O)(=O)Nc2nsc(N)n2)cc1	VDR inh 7.1µM | VDR inh confirm 5.3 | VDR FP fluor inconclusive | VDR bla reporter inactive | VDR cytotox inactive
O=C(NCCc1ccccc1)[C@@H]1CC=C[C@@H]2CCN(C3CC3)C(=O)[C@@H]21	none (no result: TCR activator, PLK1 PBD block, WRN helicase inh, VDR inh, PI5P4Ka inh)
Cc1ccc2nc(/C(C#N)=C/c3ccc(-c4ccc(F)cc4F)o3)[nH]c2c1	none (no result: TCR activator, PLK1 PBD block, WRN helicase inh, PI5P4Ka inh)
Cc1ccc(CN2CCOCCS2(=O)=O)cc1	none (no result: TCR activator, PLK1 PBD block, WRN helicase inh, VDR inh, PI5P4Ka inh)
O=C(CSc1ccc([N+](=O)[O-])cc1)Nc1cccc(S(=O)(=O)Nc2ccccc2F)c1	PLK1 PBD block 9.5µM, VDR inh 79µM, PI5P4Ka inh inconclusive | VDR inh confirm 19 | VDR FP fluor 22µM | VDR bla reporter inactive | VDR cytotox inactive
Cc1ccc(NC(=O)c2nc(S(=O)(=O)Cc3ccccc3F)ncc2Cl)cc1	FEN1 inh inconclusive (no result: TCR activator, PLK1 PBD block, WRN helicase inh, VDR inh, PI5P4Ka inh) | VDR inh confirm 1.6 | VDR FP fluor 1.4µM | VDR bla reporter 16µM | VDR cytotox inconclusive
COc1ccccc1-c1noc(-c2ccc(NC3CCCC3)c([N+](=O)[O-])c2)n1	none (no result: TCR activator, PLK1 PBD block, WRN helicase inh, PI5P4Ka inh)
O=[N+]([O-])c1c(Nc2ccccc2O)cc(Cl)c2nonc12	PLK1 PBD block 3µM, WRN helicase inh inconclusive, VDR inh 45µM, PI5P4Ka inh inconclusive | VDR inh confirm 4.2 | VDR FP fluor inconclusive | VDR bla reporter 4.6µM | VDR cytotox 13µM
CC1=Nc2cc(C(=O)NC(C)C)ccc2Sc2ccc(C)cc21	none (no result: TCR activator, PLK1 PBD block, WRN helicase inh, PI5P4Ka inh)
